Experimental data: ChEMBL document CHEMBL3988442, “University of Dundee, Small-Polar-MMV Screening Library” (2021)
In all, about 48,000 compounds went through this assay and about 13,000 (27%) showed an effect of 50% or more. This is one part of the list.

What follows are molecules tested on Wolbachia pipientis (assay: Anti-Wolbachia Cell-Based Screen). Conditions: 5 µM.
Assay type: functional
Parameters: scale not given: in the data most compounds retested in dose-response had high values

SMILES | Percent Effect
CN(C)CC(=O)N1CCC2(CCc3cc(-c4cccnc4)ccc32)CC1.O=C(O)C(F)(F)F.O=C(O)C(F)(F)F | 1.059%
CC(C)NC(=O)CCNC(=O)CCc1cc(Br)cs1 | -10.2%
COc1ccc(CNCc2ccnc(N3CCOCC3)c2)cc1OC | -3.598%
CCOc1ccc(N2CCCN=C2NC(=O)c2cccc(Cl)c2)cc1 | -0.7192%
CCC(CO)N(Cc1ccccc1C)Cc1ccccc1C(=O)O (stereo not given) | -4.887%
CCc1cc(CNC(=O)N(C2CC2)C(C)c2ccco2)[nH]n1 (stereo not given) | -14.67%
O=C(CCNC1(c2nccs2)CCCC1)N1CCOCC1 | -14.98%
COc1ccnc(N2CCN(C(=O)c3cscn3)CC2)n1 | 2.321%
COCC(=O)N1CCC2(CC1)CC(COC)N(c1ncccn1)C2.O=C(O)C(F)(F)F (stereo not given) | -2.409%
CNC(=O)C1CN(C(C)C)CCN1c1nc(C)cc(C)n1 (stereo not given) | 92.65%
O=C(NC1CC1)c1cccc(Oc2ccc3nncn3n2)c1 | 135.1%
CCc1nc(C2CCCN(C(=O)CC3CCOCC3)C2)no1 (stereo not given) | 122.8%
COc1c(C2CCCN2C(=O)c2scnc2C)c(C)nn1C (stereo not given) | 97.95%
CCOc1cc(CNCCCn2ccnc2)cc(Cl)c1OCC | -4.315%
Cc1noc(C)c1C(C)NC(=O)N1CCN(c2cccs2)CC1 (stereo not given) | 5.123%
CC(=O)NCCNC(=O)Nc1cccc(Cl)c1SC(F)F | -0.5749%
CCNC(=O)N(C)C(c1cccc(F)c1)c1ccccn1 (stereo not given) | 4.567%
Cc1ccc(CN(C(=O)NCCNC(=O)c2cccnc2)C(C)C)o1 | -0.6443%
Cc1cc(C2CCCN(C(=O)COc3cccc(F)c3)C2)n[nH]1 (stereo not given) | -5.532%
COCCN1C(=O)[C@H]2CC[C@@H]1CN(C(=O)COc1ccc(F)c(Cl)c1)C2 | 1.148%
Cc1nc(C)n(CC2CCCN(Cc3cccc(F)c3F)C2)n1 (stereo not given) | 100.4%
Cn1nc(CN2CCCC2)c2c1CN(C(=O)c1ccc[nH]1)CC2 | -10.94%
O=C(c1cccs1)N1CC[C@H]2[C@@H]1CCC(=O)N2c1cccnc1 | -2.771%
CNC(=O)[C@@H]1C[C@@H]2CCN(Cc3ccoc3)C[C@H]2O1 | 103.1%
CN(C)S(=O)(=O)Nc1ccc(Oc2ccc3c(c2)OCO3)cc1 | 102.4%
Cc1noc(C)c1NS(=O)(=O)c1cc(C(=O)O)cc(Cl)c1Cl | 3.53%
Cc1cc(C)n(Cc2cc(C(=O)N3CCCC3c3nccs3)n[nH]2)n1 (stereo not given) | 147.1%
COCCC1(C(=O)O)CCCN(C(=O)c2cnc3c(c2)CCCC3)C1 (stereo not given) | 8.826%

SMILES | Percent Effect
CN1CCN(c2ncnc3c2CCN(S(=O)(=O)C2CC2)CC3)CC1.O=C(O)C(F)(F)F | 114.5%
O=C(O)c1c[nH]c2cc(NS(=O)(=O)c3cccc(F)c3F)ccc12 | 98.18%
CCCN1CCCC2(CCN(Cc3cncn3C3CCCC3)C2)C1=O (stereo not given) | 1.607%
COCC1CN(C(=O)c2ccc(C)o2)Cc2nccn2C1 (stereo not given) | -22.35%
O=C(C1CCC1)N1CCN(Cc2ccccc2F)[C@H]2CS(=O)(=O)C[C@H]21 | 4.948%
Cc1ncc(CN2CCN(C(=O)C3CCC3)[C@@H]3CS(=O)(=O)C[C@@H]32)cn1 | 112.3%
CCC[C@@H]1CN(Cc2cnc(-c3cccs3)nc2)C[C@H]1C(=O)O | -4.575%
NC(=O)Cn1ccnc1C1CCCN(Cc2nc3ccccc3s2)C1 (stereo not given) | 1.02%
Cc1nc(N(C)C)ncc1C(=O)NCCc1csc(-c2ccncc2)n1 | 10.36%
Cn1nccc1-c1ncc2c(c1C(=O)O)CCN(Cc1cccnc1)C2.O=C(O)C(F)(F)F.O=C(O)C(F)(F)F | -4.341%
CC(C)CCN1CCc2cc(C(=O)N(C)C)c(NCC3CC3)nc2CC1.O=C(O)C(F)(F)F.O=C(O)C(F)(F)F | 98.43%
CCn1cc2c(n1)CN(Cc1ccc(C)o1)CC2COCC1CC1.O=C(O)C(F)(F)F (stereo not given) | 26.1%
CCC(=O)N1CCCCC1c1nc(O)c2c(n1)CN(C(C)=O)CC2 (stereo not given) | 111%
Cc1noc(C)c1CN1CC[C@H]2OCC[C@@H](C(=O)N3CCCO3)[C@H]2C1 | -12.4%
O=C(NCC1CC1)[C@@H]1CCO[C@@H]2CCN(Cc3ccc(F)cc3)C[C@H]21.O=C(O)C(F)(F)F | -1.927%
COCC(=O)N1CCN(C(=O)c2cccs2)[C@@H](C(=O)OC)C1 | -3.923%
Cc1cc(Nc2ccc3c(c2)CC(=O)N3)nc(C(C)C)n1 | 5.406%
O=C1[C@H]2CC[C@H](CN(S(=O)(=O)c3ccccc3)C2)N1Cc1cscn1 | 20.83%
COCCCC1CCCCN1Cc1cnn(C)c1C1CC1 (stereo not given) | 18.85%
COc1cccc(CN2C[C@@H](F)[C@@H](OCc3nc4cnccc4[nH]3)C2)c1 | -9.076%
CN(C)c1ccccc1C(=O)N1CCCC(c2ccc(C(=O)O)cc2)C1 (stereo not given) | 127.7%
CC(=O)c1cc(CC(=O)N2CCCC2c2nc(C(C)C)no2)cs1 (stereo not given) | -13.65%
O=C(CC1CC1)NCc1cn2c(n1)CN(Cc1cccnc1)CC2.O=C(O)C(F)(F)F.O=C(O)C(F)(F)F | -16.83%
O=C(c1ccco1)N(CC(F)(F)F)C1CCOCC1 | -3.164%
Cc1cn2c(n1)CCC(NS(=O)(=O)c1cc(C)sc1C)C2 (stereo not given) | -1.827%
CN(C)C(=O)N1CCC2(CC1)CCN(c1ncccn1)C2.O=C(O)C(F)(F)F | 115.8%
O=C(O)C[C@@H]1CCN(C(=O)c2cccs2)C[C@@H]1CCN1CCCCC1 | -8.603%
